Screening data: PubChem BioAssay, National Center for Advancing Translational Sciences (NCATS)
Pf Dd2 growth = qHTS Primary assay for Inhibitors of Plasmodium falciparum Dd2 growth in vitro; 120,000 compounds, 4.3% hits; P. falciparum Dd2 growth, SYBR Green, 72 h; Potency, µM (titrated, usually from 28.9 µM), for inactives: top-dose activity, negative = inhibition, hits mostly inhibitors; active means well fitted inhibition curve with a large enough effect;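 further: plate controls were DMSO vehicle for no effect and reference drug for full effect; nearly all actives have a fitted effect of over 65% in size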
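Infected erythrocytes (Dd2, 0.3% parasitemia, 2.5% hematocrit final) are added to compound in RPMI-1640/Albumax II medium, grown 72 h at 37C in low oxygen, then lysed with saponin/Triton-X containing SYBR Green and read by fluorescence.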
Active calls of the source: *; [ ] = dose if it differs, or a comment. Shown is part of a subset that was picked to be rich in hits. Potency means the concentration at half of the fitted maximal effect.

How did CCNC(=O)c1ccc(-c2cc(NC3CCCC3)nc3[nH]ccc23)nc1 do in these assays?
Pf Dd2 growth: 10µM*

What do the screens show for `COC(=O)[C@@H]1Cc2c([nH]c3ccccc23)[C@H]2C[C@@H](NCCN3CCOCC3)C[C@@H](c3ccc(C(F)(F)F)cc3)N21`?
Pf Dd2 growth: 8.9µM*

Results for CS(=O)(=O)N(C1CC1)C1CCOC2(CCN(C(=O)c3ccccc3F)CC2)C1 (stereo not drawn) ?
Pf Dd2 growth: -24%

How did O=c1c(N2CCc3ccccc3C2)csc2ccccc12 do in these assays?
Pf Dd2 growth: 2%

How did Cc1ccc(C(=O)N2CCC3(CC2)N=C(c2ccccc2)NO3)cc1 do in these assays?
Pf Dd2 growth: inactive

What do the screens show for `Cc1cnc(C(=O)N2CCC3(CC2)CC(N(Cc2ccc(F)cc2)C2CC2)CCO3)cn1` (stereo not drawn)?
Pf Dd2 growth: -6%

How did CCOc1ccccc1C1NC(=O)N(CC(=O)Nc2ccccc2C)C2=C1C(=O)OC2 (stereo not drawn) do in these assays?
Pf Dd2 growth: inactive

Results for Cc1ccc(C2C=C(c3ccc(Cl)cc3)Nc3nc(NC(=O)c4ccco4)nn32)cc1 (stereo not drawn) ?
Pf Dd2 growth: 3.5µM*

How did COc1cccc(NC(=O)CCC2CCN(C(=O)c3cnc(C)[nH]c3=O)CC2)c1 do in these assays?
Pf Dd2 growth: -6%

What do the screens show for `COc1ccc(-c2cnc(Nc3ccc(CN4CCN(C)CC4)cc3)c3c2CCO3)cn1`?
Pf Dd2 growth: 6.3µM*

How did CC(=O)Nc1ccc(NC(=O)c2ccc3c(c2)CCN3S(=O)(=O)c2ccc(C)cc2)cc1 do in these assays?
Pf Dd2 growth: 19%

Results for Cc1noc(C)c1CCC(=O)NC1CC(c2cc(=O)[nH]c(C3CC3)n2)C1 (stereo not drawn) ?
Pf Dd2 growth: 0%

What do the screens show for `Cn1cc(S(=O)(=O)N2CCCCC2)cc1C(=O)NCc1ccc(Cl)cc1`?
Pf Dd2 growth: 11µM*

How did COc1ccc(C(=O)N2CCn3c(nnc3[C@@H]3C[C@@H](O)CN3C(C)C)C2)cn1 do in these assays?
Pf Dd2 growth: 22%

Results for COc1ccccc1N1CCN(C2CCCN(Cc3nc(C(N)=O)no3)C2)CC1 (stereo not drawn) ?
Pf Dd2 growth: -21%

Results for COc1ccc(NC(=O)c2sc3nc(C)c(C(=O)Nc4ccc(C)cc4C)c(-c4ccc(C)o4)c3c2N)cc1 ?
Pf Dd2 growth: 8.9µM*

How did Cc1ncoc1C(=O)N1C[C@H]2OC(=O)N(CCc3cccc(Cl)c3)[C@H]2C1 do in these assays?
Pf Dd2 growth: -12%

Results for CN(C(=O)c1ccc2nc(-c3ccc(F)cc3)cn2c1)C1CCOCC1 ?
Pf Dd2 growth: -6%

How did CCO[C@H]1CN(C(=O)CSc2ccc(Cl)cc2)C[C@@H]1O do in these assays?
Pf Dd2 growth: 4%

Results for COC(=O)[C@@H]1Cc2ncn(C)c2CN1C(=O)c1ccc(F)cc1 ?
Pf Dd2 growth: 5%[44.1 µM]

How did O=C1CCN(S(=O)(=O)c2ccccc2)CCCN(Cc2ccccc2)CCN1 do in these assays?
Pf Dd2 growth: 8.9µM*

What do the screens show for `CN1CCc2c(sc(NC(=O)CSc3ccc(F)cc3)c2-c2nc3ccccc3s2)C1`?
Pf Dd2 growth: 13µM*

Results for CCOC(=O)c1ccccc1NC(=O)c1cc2ccc3cccnc3c2[nH]1 ?
Pf Dd2 growth: -14%

What do the screens show for `COc1nccnc1NC1CCN(C(=O)Cc2cccs2)CC1`?
Pf Dd2 growth: inactive[5.79 µM]

Results for Cc1cc2nc3n(c(=O)c2n1CC(=O)Nc1ccc(F)c(F)c1)CCC3 ?
Pf Dd2 growth: inactive

Results for CN1CCN(C(=O)C2CCC(=O)N(Cc3cccc(C(F)(F)F)c3)C2)CC1=O (stereo not drawn) ?
Pf Dd2 growth: -7%

What do the screens show for `COCC(=O)N[C@H]1C[C@@H](Cc2cc(-c3ccc(OC)cc3)on2)C1(C)C`?
Pf Dd2 growth: 2µM*

What do the screens show for `COc1ccc(CN2CCC(O)(c3csc(CN4CCN(C)CC4)n3)CC2)cc1`?
Pf Dd2 growth: inactive

How did Cn1nccc1C(=O)N1CCCN(S(=O)(=O)c2ccccc2)CCC(=O)NCC1 do in these assays?
Pf Dd2 growth: 6%

How did Cc1cccc(C(=O)N2CCCCCCNC(=O)[C@@H]3C[C@@H](c4nc(C(C)C)no4)C[C@@H]32)c1 do in these assays?
Pf Dd2 growth: -6%

Results for COCCNC(=O)c1nc2c(o1)CCN(Cc1cc(C)cc(F)c1)CC2 ?
Pf Dd2 growth: -16%[44.1 µM]

Results for O=S(=O)(Nc1nc2n(n1)C(c1ccc(F)cc1)C=C(c1ccccc1)N2)c1ccc(Cl)cc1 (stereo not drawn) ?
Pf Dd2 growth: -16%

How did C[C@H]1CCCN1C(=O)c1nnc(COc2ccc(C#N)cc2)n1-c1cccnc1 do in these assays?
Pf Dd2 growth: -19%[44.1 µM]

What do the screens show for `CCc1nn2c(=O)cc(COC(=O)C(c3ccccc3)c3ccccc3)nc2s1`?
Pf Dd2 growth: -2%

What do the screens show for `COCCNC(=O)Cn1cccc1-c1nc(-c2ccc(OC)c(F)c2)no1`?
Pf Dd2 growth: -3%

What do the screens show for `CCC1=C(C(=O)OC)C(c2cc(OC)ccc2OC)N2C(CC(=O)NC3CC3)=CSC2=N1` (stereo not drawn)?
Pf Dd2 growth: inactive

What do the screens show for `Cc1ccc(CNC(=O)N2c3ccccc3CC2c2nc(C3CC3)no2)cc1` (stereo not drawn)?
Pf Dd2 growth: 7%[5.79 µM]

How did O=C(Nc1ccccc1Br)c1cc(S(=O)(=O)NC2CCCCC2)ccc1F do in these assays?
Pf Dd2 growth: inactive
